Test results published in PubChem BioAssay (Tox21).
Results filed as inconclusive are left out. Values without a mark were called inactive. Calls come from the whole dose curve; as a rule, active = well fitted activation curve with a large enough effect in the repeat runs; inconclusive = weak or mixed curves; inactive = flat fitted curve, though single readings scatter.
% is set by controls: 0 for no effect and ±100 for the full control effect.

Assay: A CellTox Green Cytotoxicity Assay to monitor cytotoxicity in HEK293 cells - 32 hour (AID 1224881); note: nearly all actives have a fitted effect of over 40% in size
Settings: CellTox Green fluorescence; series mostly up to 76.8 µM; cytotoxicity increase: at the top concentration
Source text: National Center for Advancing Translational Sciences [NCATS]
NIH Chemical Genomics Center [NCGC]
U.S. Environmental Protection Agency [EPA]
National Institutes of Environmental Health Sciences [NIEHS]
National Toxicology Program [NTP]
Cell-based models are critical for drug discovery. Determining the natural cytotoxic effects resulting from test compounds is an essential research activity. A CellTox Green Cytotoxicity Assay to monitor cytotoxicity in real time of continues cell culture during 40 hours of the compound treatment was used to screen Tox21 10K library compounds in Hek293 cells. CellTox Green Cytotoxicity Assay is a nonlytic, homogeneous, biofluorescent method to measure cytotoxicity in cell culture after experimental manipulation. The assay system uses a proprietary asymmetric cyanine dye that is excluded from viable cells but preferentially stains the dead cell's DNA. […] Viable cells produce no appreciable increases in fluorescence. Therefore, the fluorescence signal produced by the binding interaction with dead cell DNA is proportional to cytotoxicity.
The mixture of Hek293 cell suspension and reagents were dispensed at 600cells/6 ul/well in 1536-well tissue culture treated black solid bottom plates using a Multidrop dispenser. After the assay plates were incubated at a 37 C/5% CO2 incubator for 5 hours, 23 nL of compounds dissolved in DMSO, positive and negative controls was transferred to the assay plate by a pintool work station. The plates were incubated at 37 C for 40 hours. The fluorescence intensity were measured at 0h, 8h, 16h, 24h, 32h and 40h time points using ViewLux plate reader during compound treatment.
For `C1COCCO1`, the “cytotoxicity increase” value was -0.0461%. In the case of `Oc1cc(O)c2c(c1)O[C@H](c1ccc(O)c(O)c1)[C@H](O)C2`, the “cytotoxicity increase” value is reported as -2.68% [at 35.3 µM]. For `c1ccc(SCCSc2ccccc2)cc1`, the “cytotoxicity increase” value was -3.54%. In the case of `OCc1ccccn1`, the “cytotoxicity increase” value is reported as -6.2% [at 35.3 µM]. With `CCCc1ccc(N)cc1` the “cytotoxicity increase” value was -2.42%. For `O=[N+]([O-])c1ccc(Oc2ccc([N+](=O)[O-])cc2)cc1`, the “cytotoxicity increase” value was 11.4%. In the case of `Cc1ccc(N)cc1[N+](=O)[O-]`, the “cytotoxicity increase” value is reported as -3.66%. With `CC12CCC(CC1=O)C2(C)C` (stereo not given) the “cytotoxicity increase” value was 20.4%. In the case of `CC(C)COC(=O)C(C)C`, the “cytotoxicity increase” value is reported as 3.96%. In the case of `COC(=O)c1ccc(C(=O)OC)c(C(=O)OC)c1`, the “cytotoxicity increase” value is reported as -0.338%. For `O=C(O)c1cccc(C(=O)O)n1`, the “cytotoxicity increase” value was -12.8%. With `CO[Si](CCCNCCC[Si](OC)(OC)OC)(OC)OC` the “cytotoxicity increase” value was -10.1%. With `CN(C)CCn1nnnc1SCC1=C(C(=O)O)N2C(=O)[C@@H](NC(=O)Cc3csc(N)n3)[C@H]2SC1` the “cytotoxicity increase” value was 7.85% [at 35.3 µM]. In the case of `CCN1CCCC1CNC(=O)c1cc(S(N)(=O)=O)ccc1OC` (stereo not given), the “cytotoxicity increase” value is reported as -1.37%. For `CCCCc1ccc(N)cc1`, the “cytotoxicity increase” value was 23.6%. For `COC[C@H](c1ccc(C(F)(F)F)cc1)N1CCN(C2(C)CCN(C(=O)c3c(C)ncnc3C)CC2)C[C@H]1C`, the “cytotoxicity increase” value was 1.86% [at 35.3 µM]. In the case of `NS(=O)(=O)c1cc2c(cc1Cl)NC(CSCc1ccccc1)=NS2(=O)=O`, the “cytotoxicity increase” value is reported as -17% [at 35.3 µM]. In the case of `C=C(C)C(=O)NCCCN(C)C`, the “cytotoxicity increase” value is reported as 17.7%. With `CCCCCCOC(=O)CC(CC(=O)OCCCCCC)(OC(=O)CCC)C(=O)OCCCCCC` the “cytotoxicity increase” value was -20.7%. With `O=C(CCOCCOCCOCCOCCC(=O)Nc1c(I)cc(I)c(C(=O)O)c1I)Nc1c(I)cc(I)c(C(=O)O)c1I` the “cytotoxicity increase” value was 0.238% [at 35.3 µM]. For `Cc1nc(-c2ccc(OCC(C)C)c(C#N)c2)sc1C(=O)O`, the “cytotoxicity increase” value was 3.38% [at 35.3 µM]. For `CCO[Si](C)(OCC)OCC`, the “cytotoxicity increase” value was 9.17%. With `N#CCc1ccccc1[N+](=O)[O-]` the “cytotoxicity increase” value was 10.3%. With `O=[N+]([O-])c1ccc(CCO)cc1` the “cytotoxicity increase” value was -1.51%. For `CC(C)CCCCCCN`, the “cytotoxicity increase” value was -8.03%. In the case of `NCCNC(=O)c1ccc(Cl)cn1`, the “cytotoxicity increase” value is reported as -10.9% [at 35.3 µM]. With `CCCCCN(CCCCC)C(=O)C(CCC(=O)O)NC(=O)c1ccc(Cl)c(Cl)c1` (stereo not given) the “cytotoxicity increase” value was 6.63% [at 35.3 µM]. For `CC(C)N1C(=O)c2ccccc2C1=O`, the “cytotoxicity increase” value was 0.296%. In the case of `CCCCCCC(=O)OCC`, the “cytotoxicity increase” value is reported as -0.0633%. With `C1C2OC2C2C1C1CC2C2OC12` (stereo not given) the “cytotoxicity increase” value was 10.2%. For `OC[C@H]1O[C@@H]2O[C@H]3[C@H](O)[C@@H](O)[C@@H](O[C@H]4[C@H](O)[C@@H](O)[C@@H](O[C@H]5[C@H](O)[C@@H](O)[C@@H](O[C@H]6[C@H](O)[C@@H](O)[C@@H](O[C@H]7[C@H](O)[C@@H](O)[C@@H](O[C@H]8[C@H](O)[C@@H](O)[C@@H](O[C@H]9[C@H](O)[C@@H](O)[C@@H](O[C@H]1[C@H](O)[C@H]2O)O[C@@H]9CO)O[C@@H]8CO)O[C@@H]7CO)O[C@@H]6CO)O[C@@H]5CO)O[C@@H]4CO)O[C@@H]3CO`, the “cytotoxicity increase” value was -3.64% [at 35.3 µM]. In the case of `Cc1cc(C)c(NC(=O)CN(CC(=O)O)CC(=O)O)c(C)c1Br`, the “cytotoxicity increase” value is reported as 1.7% [at 35.3 µM]. For `COc1cc(C(=O)N2CCOCC2)cc(OC)c1OC`, the “cytotoxicity increase” value was -3.23% [at 35.3 µM]. In the case of `N#CCN(CC#N)CCN(CC#N)CC#N`, the “cytotoxicity increase” value is reported as -1.87%. In the case of `O=C1C(CCS(=O)c2ccccc2)C(=O)N(c2ccccc2)N1c1ccccc1` (stereo not given), the “cytotoxicity increase” value is reported as -17.4% [at 35.3 µM]. With `CC(=O)c1ccc(C)cc1` the “cytotoxicity increase” value was -1.28%. For `Cc1nccn1CC1CCc2c(c3ccccc3n2C)C1=O` (stereo not given), the “cytotoxicity increase” value was -0.43% [at 35.3 µM]. In the case of `Nc1[nH]c(=O)ncc1F`, the “cytotoxicity increase” value is reported as -0.0881% [at 35.3 µM]. With `C=C(C)C(=O)NCCC[N+](C)(C)C` the “cytotoxicity increase” value was -10%. In the case of `CCCOCC(C)OCC(C)O` (stereo not given), the “cytotoxicity increase” value is reported as 4.22%.
